We go through 32 compounds from PubChem BioAssay (NCI).

This is part of a sample that, as a whole, favours compounds with a hit. Of some 83,000 tested, about 20% had one in any assay.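 Cells were grown in 96-well plates and exposed to the test compound at a single concentration for 48 hours; results are reported as percent growth, with values below 10 considered active.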 Values without a mark were called inactive. The source made the active and inactive calls.

Common to all, as to assay: NCI-60 one-dose screen, 48 h (100 = growth as untreated, 0 = no growth, -100 = all killed)
What all share (settings): 10 µM unless noted

Test [1] deals with T-47D breast.
The test system of test [2] is BT-549 breast.
Test [3] concerns MDA-MB-435 melanoma.
Test [4] concerns SW-620 colon.
For test [5], the system named is MCF7 breast.
The test system of test [6] is HCT-116 colon.
The test system of test [7] is HCC-2998 colon.
Test [8] relates to KM12 colon.

Take `COc1cc([C@@H]2c3cc4c(cc3[C@H](O)[C@H]3COC[C@@H]23)OCO4)cc(OC)c1OC`: the growth is 83.7% in test [1]; 90.6% in test [2]; -12.4% (active) in test [3]; 54.4% in test [4]; 30.9% in test [5]; 66.7% in test [6]. For the same compound, the growth in test [7] was 85.5%; in test [8], 49.5%.
As for `C=CCSc1nnc(COc2ccc3c(C)c(Cc4ccccc4)c(=O)oc3c2C)o1`, the growth was 96% in test [1]; 100% in test [2]; 103% in test [3]; 99.2% in test [4]; 95.7% in test [5]; 95.6% in test [6]. Besides, the results for the growth in test [7] and in test [8] were 104% and 101%, respectively.
Turning to `COc1ccc(Cn2cc3c(c2)-c2oncc2CC3)cc1OC`, the growth in test [1] is 47.5%; in test [2] it was 59.4%; in test [3], -46.2% (active); in test [4], 21.9%; in test [5], 7.49% (active); in test [6], 4.37% (active). In addition, the results for the growth in test [7] and in test [8] were -37.5% (active) and 5.46% (active), respectively.
As to `CCC(CCCN1C(=O)c2ccccc2C1=O)Nc1cc(OC)cc2cccnc12` (stereo unspecified), the growth in test [1] is 66.3%; in test [2] it was 92.9%; in test [3], 105%; in test [4] it was 95%; in test [5] it was 20.8%; in test [6] it was 105%. Moreover, the growth in test [7] is 147%; in test [8], 110%.
Regarding `NNC(=S)N1N=C(c2cc3ccccc3o2)CC1c1c[nH]c2ccccc12` (stereo unspecified), the growth in test [1] was 40.3%; in test [2], 32.2%; in test [3], 57.8%; in test [4], 43.8%; in test [5], 20.7%; in test [6] it was 23.8%. Further, the growth was 52% in test [7] and 37.4% in test [8].
Consider `O=C(N/N=C\c1ccc(Cl)cc1)C(=O)N/N=C\c1ccc(Cl)cc1`, for which the growth in test [1] is 99.2%; in test [2], 95.4%; in test [3], 108%; in test [4] it was 113%; in test [5], 96.5%; in test [6], 106%. Besides, the growth in test [7] is 110%; in test [8], 106%.
For `CC(O)C(N)=O` (stereo unspecified), the growth in test [1] was 94.7%; in test [2], 102%; in test [3] it was 103%; in test [4], 105%; in test [5], 94.6%; in test [6] it was 94.2%. The growth in test [7] was 100%; in test [8], 103%.
On to `COc1ccc2nc3cc(Cl)ccc3c(NCCCNC(C)=O)c2c1`, for which the growth in test [1] was 38.1%; in test [2] it was 88.7%; in test [3], 41.3%; in test [4], 27%; in test [5], 15.8%; in test [6] it was 21%. Moreover, the growth was 50.3% in test [7] and 30.7% in test [8].
For the compound `CNc1nc2ncn(C)c2c(=O)[nH]1`, the growth in test [1] is 91.4%; in test [2] it was 88.7%; in test [3], 94.6%; in test [4] it was 95.7%; in test [5] it was 96%; in test [6], 100%. Further, the growth in test [7] is 90.7%; in test [8], 86.8%.
Take `COc1cc2ncnc(Nc3ccc4c(cnn4C(=O)Nc4ccccc4)c3)c2cc1OC`: the growth was 77.7% in test [1]; 83.4% in test [2]; 94.7% in test [3]; 103% in test [4]; 60.4% in test [5]; 95.8% in test [6]. Moreover, the growth is 87.4% in test [7] and 93.5% in test [8].
With `O=C1C(Cl)=C(SC2=NCCN2)C(=O)c2ccccc21`, the growth in test [1] was 49.7%; in test [2], 90.3%; in test [3], 62.7%; in test [4], 95.6%; in test [5] it was 61.1%; in test [6], 65%. Further, the growth in test [7] is 106%; in test [8], 75.5%.
For `Nc1ncn([C@@H]2O[C@H](CO)[C@@H](O)C2(F)F)c(=O)n1`, the growth is 76.2% in test [1]; 53.6% in test [2]; 53% in test [3]; 51.2% in test [4]; 20.7% in test [5]; 29.8% in test [6]. The growth in test [7] was 60.4%; in test [8], 61.2%.
Take `COc1ccccc1Cn1cc2c(c1)-c1oncc1CC2`: the growth in test [1] is 52%; in test [2], 67.4%; in test [3], -53.7% (active); in test [4], 27%; in test [5], 13.4%; in test [6], 9.05% (active). Moreover, the growth in test [7] was -43.1% (active); in test [8], 6.78% (active).
Take `COc1ccc(C(=O)CN2C(=O)NC(c3ccccc3)(c3ccccc3)C2=O)cc1`: the growth in test [1] was 95.2%; in test [2] it was 105%; in test [3], 104%; in test [4] it was 96.8%; in test [5], 102%; in test [6], 106%. The growth in test [7] is 106%; in test [8] it was 109%.
In the case of `CCNc1nnc(COc2ccc(CNC(=O)CCCC/C=C/C(C)C)cc2OC)o1`, the growth in test [1] is 81%; in test [2], 102%; in test [3], 104%; in test [4] it was 110%; in test [5], 95.2%; in test [6] it was 87.2%. Also, the results for the growth in test [7] and in test [8] were 103% and 98.2%, respectively.
Consider `N=C(c1ccccc1)N(Cc1ccccc1)Cc1ccccc1`, for which the growth in test [1] was 94.8%; in test [2] it was 93.2%; in test [3], 77.6%; in test [4], 89.4%; in test [5] it was 87.5%; in test [6], 57.3%. Further, the results for the growth in test [7] and in test [8] were 106% and 101%, respectively.
Turning to `O=C(N/N=C/c1coc2ccccc2c1=O)c1cc2oc(-c3ccccc3)cc2[nH]1`, the growth in test [1] was 84.7%; in test [2], 77.2%; in test [3], 100%; in test [4], 102%; in test [5] it was 97.2%; in test [6] it was 96.5%. Moreover, the growth in test [7] is 98.8%; in test [8], 101%.
As to `CC(=O)c1nn(-c2ccc(C)cc2)cc1C(=O)c1cc2c(ccc3ccccc32)oc1=O`, the growth is 75.2% in test [1]; 85.5% in test [2]; 99% in test [3]; 100% in test [4]; 87.5% in test [5]; 89.4% in test [6]. The values for the growth in test [7] and in test [8] were 103% and 95.1%, respectively.
On to `COC(=O)c1c[n+]([O-])ccc1OC`, for which the growth in test [1] was 114%; in test [2], 111%; in test [3], 102%; in test [4] it was 109%; in test [5] it was 101%; in test [6], 113%. Moreover, the values for the growth in test [7] and in test [8] were 104% and 111%, respectively.
Regarding `Cn1c2ccccc2c2ccccc21`, the growth in test [1] was 90%; in test [2] it was 106%; in test [3], 103%; in test [4], 106%; in test [5] it was 106%; in test [6], 107%. For the same compound, the growth in test [7] is 110%; in test [8], 101%.
Take `CCOC(=O)C1C(=O)C(=O)N(C(C)C)C1C(=O)OCC` (stereo unspecified): the growth in test [1] is 105%; in test [2] it was 119%; in test [3], 104%; in test [4], 103%; in test [5] it was 99.8%; in test [6] it was 110%. Moreover, the results for the growth in test [7] and in test [8] were 104% and 98.9%, respectively.
As for `Cc1c(CN(C)C)cc(C(C)C)cc1C(C)C`, the growth is 131% in test [1]; 118% in test [2]; 111% in test [3]; 104% in test [4]; 96.7% in test [5]; 104% in test [6]. In addition, the values for the growth in test [7] and in test [8] were 104% and 114%, respectively.
Turning to `COc1ccc(/C=C(/C(=O)N2CCN(c3ccc(C)cc3)CC2)c2cc(OC)c(OC)c(OC)c2)cc1N`, the growth in test [1] was 97.2%; in test [2], 16.6%; in test [3], -43.8% (active); in test [4], 27.1%; in test [5] it was 12%; in test [6] it was 3.55% (active). For the same compound, the figures for the growth in test [7] and in test [8] were 31.8% and 3.83% (active), respectively.
With `CC(C)(C)c1ccc([I+]c2ccc(C(C)(C)C)cc2)cc1`, the growth in test [1] was 11.3%; in test [2], -5.08% (active); in test [3] it was -49.1% (active); in test [4], 14.9%; in test [5] it was 7.68% (active); in test [6], 7.47% (active). Further, the growth was 13.4% in test [7] and -30.6% (active) in test [8].
`COc1nc(OC)nc(-c2cc(C(=O)c3ccc(Br)cc3)n3cc(C)cc(C)c23)n1`: the growth in test [1] is 37.9%; in test [2], 42.7%; in test [3] it was 94.9%; in test [4], 89.7%; in test [5] it was 70.5%; in test [6], 36.5%. Further, the growth was 86.2% in test [7] and 94.2% in test [8].
On to `CCCCN(CCCC)c1ccc(C(=O)O)cc1`, for which the growth is 94.7% in test [1]; 97% in test [2]; 102% in test [3]; 107% in test [4]; 98.6% in test [5]; 97.3% in test [6]. Further, the growth in test [7] is 100%; in test [8] it was 103%.
As for `CCn1cnc(C[C@H](NC(=O)[C@@H](NC(=O)Nc2cc(C(F)(F)F)cc(C(F)(F)F)c2)C(C)C)C(=O)OC)c1`, the growth is -77.8% [100 µM] (active) in test [1]; -97.6% [100 µM] (active) in test [2]; -87.1% [100 µM] (active) in test [3]; -44.1% [100 µM] (active) in test [4]; -55.7% [100 µM] (active) in test [5]; -88.1% [100 µM] (active) in test [6]. Moreover, the results for the growth in test [7] and in test [8] were -86.3% [100 µM] (active) and -81.9% [100 µM] (active), respectively.
Regarding `COc1cc(N2C(=O)C=CC2=O)ccc1N1C(=O)C=CC1=O`, the growth in test [1] is 77.4%; in test [2], 95.3%; in test [3], 109%; in test [4], 85.4%; in test [5], 98.8%; in test [6], 107%. Further, the growth was 114% in test [7] and 109% in test [8].
On to `COc1ccc(C2C3(C#N)C(N)=NC(=C(C#N)C#N)C23C#N)cc1OC` (stereo unspecified), for which the growth is 110% in test [1]; 93.3% in test [2]; 107% in test [3]; 106% in test [4]; 108% in test [5]; 112% in test [6]. The results for the growth in test [7] and in test [8] were 122% and 118%, respectively.
For `CCCCCCCCCCCCc1ccc([N+](CC)(CC)CC)cc1`, the growth in test [1] was 18.6%; in test [2], 30.2%; in test [3] it was 13.9%; in test [4] it was 58.8%; in test [5], 27.9%; in test [6] it was 41.8%. Besides, the growth was 36.7% in test [7] and 25.6% in test [8].
Regarding `O=C(Nc1ccc(Cl)cn1)C1(c2ccccc2)CCCCC1`, the growth in test [1] was 94.7%; in test [2] it was 98.4%; in test [3] it was 125%; in test [4] it was 96.6%; in test [5], 96.3%; in test [6], 117%. For the same compound, the growth is 99.1% in test [7] and 101% in test [8].
On to `CCCNC(=O)Oc1ccc(/C(=C(/C)Cc2ccc(OC)cc2)c2ccc(OCCN3CCCC3)cc2)cc1`, for which the growth in test [1] is 37%; in test [2] it was 82.7%; in test [3], 65.8%; in test [4], 77.7%; in test [5], 25.3%; in test [6], 48.8%. The results for the growth in test [7] and in test [8] were 62.5% and 78.7%, respectively.
